The values below come from PubChem BioAssay AID720541 (National Center for Advancing Translational Sciences (NCATS), 2013).

Out of some 1,300 compounds screened, about 420 (32%) were called active. Not shown: some 32% with an inconclusive outcome. The call rests on the fitted dose curve; in most records, active means well fitted inhibition curve with a large enough effect; inconclusive means small, poorly fitted or top-dose-only effect; inactive means no such curve, though single readings can be large or run the other way. This is one part of the list.
Potency means the concentration at half of the fitted maximal effect.

The assay deals with C-terminal-binding protein 1 (Homo sapiens) (UniProt Q13363). Description: qHTS for Inhibitors of the Phosphatase Activity of Eya2: Carboxyl-terminal binding protein (CtBP) Counterscreen for Cherry-picked Compounds. Further: nearly all actives have a fitted effect of over 65% in size. Particulars: purified protein-protein binding, AlphaScreen, 3 h; series mostly up to 46.1 µM. The text has this:
The Eya protein family is an essential co-activator of the Six1 transcription factor. Six1 is a developmental gene that is abnormally re-expressed in a large percentage of breast cancers. This over-expression plays a causal role in the initiation and metastatic development of breast cancers. The Eya family of protein is also found to contain a unique HAD phosphatase domain with protein tyrosine phosphatase activity which can potentially play a role in Six1-mediated breast tumorigenesis. Recently, Eya2 is found to dephosphorylate the histone variant H2AX and direct cells towards DNA repair instead of apoptosis in the event of DNA damage.
A 1536 well format, fluorescence based qHTS assay was developed and used to target the phosphatase activity of Eya2 (AID 488837). In addition, a CtBP counterscreen was developed using the AlphaScreen technology to evaluate compound selectivity to target […]. The data herein reports the activity of the cherry-picked compounds against the CtBP AlphaScreen. Compounds that are active or have > 100 fold selectivity vs. the Eya2 activity were excluded for further characterization. Inactivity is the desired outcome for the CtBP counterscreen.
NIH Chemical Genomics Center [NCGC]
NIH Molecular Libraries Probe Centers Network [MLPCN]
Assay Submitter (PI): Rui Zhao, University of Colorado Denver
Four microliters of reagent (25 nM GST-E1A, 25 nM CtBP-6x HIS) was dispensed in a 1536 well Greiner plates. Twenty-three nanoliter of test compounds (final concentration of 2.5 nM - 46 uM) and positive control E1A peptide inhibitor (final concentration of 0.14 nM - 4.6 uM) were added to the plates using the Kalypsys pintool equipped with a 1536 pin head. The plates was then incubated at room temperature for 2 hours followed by addition of 1 uL Alpha bead donor / acceptor mix (20 ug/mL final concentration). The assay plates were incubated for additional 1 hour at room temperature and protected from light. The AlphaScreen signal was obtained using the PerkinElmer EnVision plate reader using the 680 nm excitation and 520 - 620 nm emission filters. The data was normalized to the E1A peptide inhibitor for maximum inhibition and DMSO treated wells as negative control.
(qHTS replaces the single test concentration by a dilution series.)
In the case of `COc1ccc2oc(C(=O)Nc3cccc(S(=O)(=O)N4CCOCC4)c3)c(C)c2c1`, the Potency entry is “inactive”. The figure for `COc1cc(C=NO)nc(-c2ccccn2)c1` is 1.07 µM (active).

Turning to `O=C1N=c2ccccc2=C1c1sc(Nc2cccc(O)c2)nc1O`, the Potency result was “inactive”. On to `NC(N)=Nc1nc2cc([N+](=O)[O-])ccc2o1`, for which the Potency entry is “inactive”.

As to `C=C(C)COc1ccc(-c2nc(N)nc(C)c2-c2ccc(OC)cc2)c(O)c1`, the Potency is 6.01 µM (active). For the molecule `COc1ccc(Nc2nnc(-c3ccc(C(N)=O)cc3)c3ccccc23)cc1`, the Potency was 4.78 µM (active). The value for `CCOC(=O)/C(C#N)=C/c1ccc(OC(=O)c2ccccn2)cc1` was 7.57 µM (active); that for `O=C(O)CCN1C(=O)/C(=C/c2ccc(-c3nc4ccccc4s3)o2)SC1=S` was 3.01 µM (active).

As to `O=C(O)CCCCCNS(=O)(=O)c1cccc2c1C(=O)c1ccccc1C2=O`, the Potency was 5.36 µM (active).

For the molecule `CN(C)CCNc1ccc2nnn3c4ccc(O)cc4c(=O)c1c23`, the Potency was 1.2 µM (active). Regarding `CCOc1ccc(C2C3=C(Nc4nc(N)[nH]c(=O)c42)c2ccccc2C3=O)cc1` (stereo unspecified), the Potency was 2.39 µM (active). With `CC(=O)Nc1ccc(S(=O)(=O)Nc2ccc(N3CCCCC3)cc2)cc1`, the Potency is 8.49 µM (active).

`N#Cc1c(=O)c2nc(NCc3ccccc3)ncc2n2ccccc12`: the Potency was 4.26 µM (active). For the molecule `CC1(C)CC(=O)C(C2C3=C(CC(C)(C)CC3=O)Oc3c(Br)cc(Br)cc32)=C(O)C1` (stereo unspecified), the Potency was 4.78 µM (active).

On to `CCOc1ccc2c(c1)-c1c(ssc1=S)C(C)(C)N2C(=O)CSC1=NCCS1`, for which the Potency was 15.1 µM (active). The figure for `COc1ccc(/C=C/C(=O)Nc2cccc(S(=O)(=O)N3CCOCC3)c2)cc1OC` is 15.1 µM (active). For `Cc1cnc2ccc(I)cc2c1/C=C/c1ccc(N(C)C)cc1`, the Potency was 10.7 µM (active). The value for `O=C(Oc1cncc(Cl)c1)c1sccc1Cl` was “inactive”; that for `OCCN(Cc1cccnc1)Cc1ccccn1` was 5.36 µM (active); that for `Cc1ccc(C(=O)Oc2ccc(C(=O)COC(=O)c3cnccn3)cc2)cc1` was “inactive”. The value for `Cn1c(N)c(C(=O)CSc2nnc(NC3CCCCC3)s2)c(=O)n(C)c1=O` was “inactive”; that for `Cc1ccc(C(=O)Oc2ccc(N3C(=O)CCC3=O)c(C)c2)cc1` was “inactive”; that for `Cc1ccc2cc(NC(=O)CC(CC(=O)O)c3ccccc3)ccc2n1` (stereo unspecified) was 15.1 µM (active).

With `CNc1nc(-c2ccc3c(c2)CCN3C(=O)c2cccc(F)c2)cs1`, the Potency result is “inactive”.

Regarding `NC(=O)[C@@H]1CC2(CC(c3cccc(NC(=O)COc4ccc(Cl)cc4)c3)=NO2)CN1C(=O)COc1ccc(Cl)cc1` (stereo partly specified), the Potency result is “inactive”. The value for `CN1/C(=C\C(=S)NC(=O)c2ccccc2Cl)C(C)(C)c2ccccc21` was 15.1 µM (active); that for `Cc1cccc(S(=O)(=O)C(C#N)c2nc3ccccc3nc2N2CCOCC2)c1` (stereo unspecified) was “inactive”. As to `CN(C)c1ccc(/C=C2\C=Cc3cc(N)ccc32)cc1`, the Potency was 7.57 µM (active). The value for `NCC(=O)Nc1ccc(Cl)cc1C(=O)c1ccc[nH]1` was “inactive”; that for `Cc1cnc(C(=O)Nc2ccccc2-c2ccc(C)o2)cn1` was “inactive”; that for `Cc1c(CC(=O)NCCCC(=O)O)c(=O)oc2cc3occ(-c4ccccc4)c3cc12` was 13.5 µM (active). In the case of `CCN(CC)C(=O)CC(c1ccc(OC)cc1)c1c(OC)cc(OC)c2ccc(=O)oc12` (stereo unspecified), the Potency entry was “inactive”.

Regarding `Cc1ccc(Nc2nc(N)nc(CSc3nnc(C)s3)n2)cc1`, the Potency result is “inactive”. The figure for `COc1ccc(S(=O)(=O)c2c(O)c3ccc(C(=O)Nc4ccccc4F)cc3[nH]c2=O)cc1` is 0.757 µM (active); for `CCOc1ccc2nc(N3CCCC(C(=O)N4CCN(CC)CC4)C3)sc2c1` (stereo unspecified) it is “inactive”; for `O=C(Nc1ccccc1Cl)N1CCN(c2ccc3nnc(-c4ccccc4)n3n2)CC1` it is 5.36 µM (active). The value for `CCN(CC)C(=O)c1ccc(O)c(OC)c1` was “inactive”; that for `CC1(C)Nc2cccc3c(N=Nc4ccc(N=Nc5ccccc5)c5ccccc45)ccc(c23)N1` was 3.38 µM (active); that for `O=C(Nc1ncc(Cc2ccccc2Cl)s1)c1ccc(-c2cccc([N+](=O)[O-])c2)o1` was “inactive”. The value for `O=C(CSc1ccc2c(c1)OCCO2)Nc1ccc2c(c1)OCO2` was “inactive”; that for `CCOc1ccc(CCN2C(=O)C(=O)N([C@@H](Cc3ccccc3)CN3CCC[C@H]3CN3C(=O)C(=O)NC[C@@H]3Cc3ccccc3)C[C@@H]2Cc2ccccc2)cc1` was “inactive”.

Consider `COc1ccc(N2CCN(Cc3ccc(Br)s3)CC2)cc1`, for which the Potency was 15.1 µM (active).

Consider `CC(C)Cn1c(SC(C)C(=O)Nc2ccc(N3CCOCC3)cc2)nc2ccccc21` (stereo unspecified), for which the Potency result is “inactive”. The entry for `O=C(Nc1ccccc1)C(Cl)C(=O)c1ccccc1` (stereo unspecified) is “inactive”. The value for `COc1ccccc1/C=C/C(=O)Oc1cccc2cccnc12` was 3.38 µM (active). In the case of `COc1ccc(-c2csc(-c3ccc(C(=O)O)cc3)n2)cc1`, the Potency result was “inactive”. Turning to `O=C(O)c1cccc(Nc2nc(-c3ccccc3)nc3ccccc23)c1`, the Potency was 12 µM (active).

For the molecule `CCOC(=O)N1CCN(S(=O)(=O)c2ccc(C(=O)NNc3nc4ccc(Cl)cc4s3)cc2)CC1`, the Potency result is “inactive”.

As for `CCC(C)N(C(=O)CSc1nc(-c2cccs2)nc2ccccc12)C1CCS(=O)(=O)C1` (stereo unspecified), the Potency result was “inactive”. For `Cc1sc2nc3ccc(N4CCCCC4)nn3c(=O)c2c1C`, the Potency is 13.5 µM (active).

`CCc1ccc2nc3nc(C)cc(C)c3c(N)c2c1`: the Potency is 10.7 µM (active). The value for `COc1cc(NC(=O)c2cccs2)c(OC)cc1NC(=O)Nc1ccc(F)cc1` was “inactive”; that for `COc1ccc(-c2cn(Cc3ccc4c(c3)C(=O)c3ccccc3C4=O)nn2)cc1` was “inactive”. Take `NC(=O)c1nc(C(=O)N2CCCCC2)c2ccccc2n1`: the Potency result was “inactive”. The value for `S=C(Nc1ccc2c(c1)OCCO2)Nc1ccc2c(c1)OCO2` was “inactive”; that for `CCN(CC)c1ccc(NC(=O)c2ccc3c(c2)c(C)c(C)n3C)cc1` was 10.7 µM (active); that for `CNc1ccc(/C=C2\C=Cc3ccccc32)cc1OC` was 8.49 µM (active). As for `N#C/C(=C\c1ccc(OC(=O)c2ccccn2)cc1)C(N)=O`, the Potency was 12 µM (active). In the case of `COc1ccc(NC(=O)c2[nH]c(C)c(C(C)=O)c2C)cc1Cl`, the Potency result was “inactive”. The value for `CCOc1ccc2[nH]cc(-c3csc(N)n3)c2c1` was 12 µM (active); that for `O=C(NN1C(=O)/C(=C\c2ccc(O)c([N+](=O)[O-])c2)SC1=S)c1ccccc1Cl` was 12 µM (active).
